Here are results for eight compounds from PubChem BioAssay (EPA / NIEHS).

Calls of active or inactive are those of the source. Rule for the calls: active = hit-call score of the fitted dose curve at least 0.9, where 1 is the maximum; inactive = score below 0.9.

As a reminder, the AC50 is the concentration at which the activity in the assay is half-maximal.

The nature of experiment [1]: ATG_CRE_CIS: Attagene CIS-FACTORIAL HepG2 Assay for human cAMP Responsive Element (CRE) binding protein 3 (AID 2282926). Conditions: HepG2 CRE cis-reporter, Attagene multiplexed mRNA; actives raise or lower the signal. An outline of the steps: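 HepG2 cells transiently transfected with cis-element-driven multiple reporter transcription units; CRE reporter mRNA measured 24 h after dosing by RT-PCR, 6-FAM labelling, HpaI digestion and capillary electrophoresis. Bidirectional fit versus DMSO baseline.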

Experiment [2] has as its target CCAAT/enhancer-binding protein beta (Homo sapiens) (UniProt P17676). The experiment is described as follows: ATG_C_EBP_CIS: Attagene CIS-FACTORIAL HepG2 Assay for human CCAAT/Enhancer Binding Protein (C/EBP) beta (AID 2282927). The note with it: HepG2 Attagene cis-factorial transcription factor reporter; actives raise or lower the signal. In a few lines: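 Transiently transfected HepG2 (MRTU library, endogenous TF-driven promoters); 24 h dosing; total RNA → oligo(dT) RT → PCR → 6-FAM primer extension → HpaI digest → CE; fit bidirectionally vs DMSO.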

A short description of experiment [3]: ATG_CMV_CIS: Attagene CIS-FACTORIAL HepG2 Assay for human CMV (Internal Marker) (AID 2282928).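 Note: endpoint acts as a background internal control marker rather than a target.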 The note with it: HepG2 CMV promoter reporter, transcription factor profiling; actives raise or lower the signal. An outline of the steps:
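CMV internal-marker background readout in transiently transfected HepG2 cells bearing cis-regulated reporter units. Reporter mRNA is measured 24 h after dosing by RT-PCR and capillary electrophoresis, with bidirectional fitting against DMSO.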

The target of experiment [4] is Aryl hydrocarbon receptor (Homo sapiens) (UniProt P35869). In words: ATG_Ahr_CIS: Attagene CIS-FACTORIAL HepG2 Assay for human Aryl Hydrocarbon Receptor (Ahr) (AID 2282930). The note with it: HepG2 AhR cis-factorial reporter transcription; actives raise or lower the signal. In a few lines: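 Read-out: reporter mRNA quantified by RT-PCR with fluorescent primer extension and capillary electrophoresis. Human HepG2 liver cells carried transfected cis-promoter reporter units and were exposed to chemical for 24 h; gain or loss fitted relative to DMSO.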

Experiment [5] can be described thus: ATG_AP_1_CIS: Attagene CIS-FACTORIAL HepG2 Assay for human Activator Protein 1 (AP-1) (AID 2282931). Conditions: HepG2 Attagene cis-factorial AP-1 reporter mRNA; actives raise or lower the signal. In a few lines: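 We transfected HepG2 cells transiently with a set of cis-regulated reporter transcription units, dosed them for 24 h, and quantified reporter mRNA via RT-PCR and capillary electrophoresis, scoring gain or loss of signal relative to DMSO.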

Experiment [6] is described as follows: ATG_AP_2_CIS: Attagene CIS-FACTORIAL HepG2 Assay for human Activator Protein 2 (AP-2) (AID 2282932). Conditions: HepG2 AP-2 cis-reporter, Attagene transcription factor profiling; actives raise or lower the signal. In a few lines:
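HepG2 cells transiently transfected with cis-element reporter units and exposed for 24 h. Reporter mRNA measured by RT-PCR, FAM labelling, HpaI digestion and capillary electrophoresis. Changes in either direction fitted relative to DMSO.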

Experiment [7] is described as follows: ATG_BRE_CIS: Attagene CIS-FACTORIAL HepG2 Assay for human Bone Morphogenetic Protein (BMP) Response Element (BRE) (AID 2282933). Conditions: HepG2 BMP response element reporter, Attagene transcription factor profiling; actives raise or lower the signal. In a few lines: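 After a 24 h chemical treatment, transiently transfected HepG2 cells were lysed for RNA; reporter transcripts were quantified by fluorescent RT-PCR and capillary electrophoresis, normalised to DMSO.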

Experiment [8] addresses Transcription factor E2F1 (Homo sapiens) (UniProt Q01094). In words: ATG_E2F_CIS: Attagene CIS-FACTORIAL HepG2 Assay for human E2F Transcription Factor 1 (AID 2282935). Conditions: HepG2 Attagene cis-reporter, E2F reporter RNA transcripts; actives raise or lower the signal. In a few lines:
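Endogenous E2F1 activity read through cis-promoter reporter units transfected into HepG2. After 24 h compound treatment, reporter mRNA measured by RT-PCR, HpaI digestion and capillary electrophoresis. Bidirectional fit versus DMSO.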

A short description of experiment [9]: ATG_E_Box_CIS: Attagene CIS-FACTORIAL HepG2 Assay for human Enhancer Box (E-box) (AID 2282936). The note with it: HepG2 E-box cis-reporter transcription, actives raise or lower the signal. An outline of the steps:
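HepG2 cells transiently transfected with multiplexed cis-element reporter units, dosed 24 h; reporter mRNA quantified by RT-PCR, 6-FAM labelling, HpaI digestion and capillary electrophoresis. E-box (USF1) signal fitted bidirectionally vs DMSO.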

Experiment [10] can be described thus: ATG_EGR_CIS: Attagene CIS-FACTORIAL HepG2 Assay for human Early Growth Response 1 (EGR1) (AID 2282938). The note with it: HepG2 Attagene CIS-FACTORIAL EGR reporter mRNA; actives raise or lower the signal. In a few lines: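 Multiplexed cis-reporter system in human hepatoma HepG2 cells, transiently transfected. Cells are dosed for 24 h; reporter transcripts are amplified, fluorescently tagged and sized by capillary electrophoresis, with DMSO as negative control.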

The nature of experiment [11]: ATG_M_19_CIS: Attagene CIS-FACTORIAL HepG2 Assay for M19 Transcription Factor (Internal Marker) (AID 2282939). Conditions: HepG2 Attagene CIS-FACTORIAL M19 internal marker reporter; actives raise or lower the signal. An outline of the steps: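 In this multiplexed cell assay, transiently transfected HepG2 reporter units report endogenous transcription-factor activity; after 24 hours of treatment, labelled reporter cDNA fragments are quantified by capillary electrophoresis and fitted bidirectionally against DMSO.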

Experiment [12] can be described thus: ATG_ERE_CIS: Attagene CIS-FACTORIAL HepG2 Assay for Estrogen Response Element (ERE) (AID 2282940). The note with it: HepG2 ERE cis-reporter, Attagene RNA transcript; actives raise or lower the signal. In a few lines: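 Measuring endogenous transcription factor output, the assay doses transfected HepG2 cells for 24 hours and quantifies reporter transcripts by fluorescent RT-PCR and capillary electrophoresis, with DMSO as baseline.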

Experiment [13] is described as follows: ATG_Ets_CIS: Attagene CIS-FACTORIAL HepG2 Assay for human Erythroblast Transformation Specific (ETS) (AID 2282941). Conditions: HepG2 ETS cis-reporter transcription, actives raise or lower the signal. In a few lines: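 HepG2 cells transfected with multiple cis-regulated reporter units measuring endogenous ETS-driven transcription, 24 h after dosing. Reporter mRNA quantified by RT-PCR with capillary electrophoresis; bidirectional fit relative to DMSO.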

The nature of experiment [14]: ATG_FoxO_CIS: Attagene CIS-FACTORIAL HepG2 Assay for human Forkhead box O (FoxO) (AID 2282943). Conditions: HepG2 Attagene cis-reporter, FoxO element, mRNA; actives raise or lower the signal. An outline of the steps:
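Read-out: fluorescence of 6-FAM-labelled reporter cDNA fragments resolved by capillary electrophoresis. Transiently transfected HepG2 cells were dosed for 24 h; activity fitted in both directions relative to DMSO controls.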

Experiment [15] is described as follows: ATG_GATA_CIS: Attagene CIS-FACTORIAL HepG2 Assay for human GATA Binding Protein (AID 2282944). Conditions: HepG2 GATA cis-element reporter, Attagene multiplex mRNA; actives raise or lower the signal. An outline of the steps: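 Measures endogenous transcription factor-driven reporter mRNA in HepG2 cells transiently carrying cis-regulated constructs. 24 h dosing; RNA via oligo(dT) reverse transcription, PCR, HpaI digestion, capillary electrophoresis; fitted relative to DMSO.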

A short description of experiment [16]: ATG_M_61_CIS: Attagene CIS-FACTORIAL HepG2 Assay for M61 Transcription Factor (Internal Marker) (AID 2282937). Conditions: HepG2 Attagene CIS-FACTORIAL M61 internal marker reporter; actives raise or lower the signal. An outline of the steps: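 Multiplexed reporter mRNA assay, HepG2 human hepatoma cells, 24 h treatment. Signal: FAM-labelled, HpaI-digested RT-PCR fragments by CE. Fit: bidirectional, baseline DMSO.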

For experiment [17], the target named is Hepatocyte nuclear factor 3-beta (Homo sapiens) (UniProt Q9Y261). The experiment is described as follows: ATG_FoxA2_CIS: Attagene CIS-FACTORIAL HepG2 Assay for human Forkhead box A2 (FOXA2) (AID 2282942). The note with it: HepG2 cis-reporter transcription factor activity, 24 h; actives raise or lower the signal. An outline of the steps: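 Multiplexed cis-element reporter assay in transiently transfected HepG2. Twenty-four hours post-dosing, RNA was reverse-transcribed, amplified, FAM-labelled, HpaI-digested and separated by CE. Activity gain or loss relative to DMSO.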

The nature of experiment [18]: ATG_GLI_CIS: Attagene CIS-FACTORIAL HepG2 Assay for human Zinc Finger Protein GLI1 (AID 2282945). The note with it: HepG2, Attagene cis-factorial reporter mRNA, GLI element; actives raise or lower the signal. An outline of the steps: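 Transiently transfected HepG2 cells report endogenous transcription factor activity via cis-element-driven reporter units. After 24 h compound exposure, reporter mRNA was measured by RT-PCR with capillary electrophoresis; bidirectional fitting against DMSO baseline.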

For experiment [19], the target named is Retinoic acid receptor alpha (Homo sapiens) (UniProt P10276). The experiment is described as follows: ATG_DR5_RAR_CIS: Attagene CIS-FACTORIAL HepG2 Assay for human Retinoic Acid Receptor Alpha (RARE), DR5 submotif (AID 2282934).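 For AC50: reporter responds to endogenous RAR alpha beta and gamma in HepG2 not RARA alone.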 The note with it: HepG2 Attagene cis-factorial RARE DR5 reporter, mRNA; actives raise or lower the signal. In a few lines: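 Read-out: DR5-driven reporter transcript measured by RT-PCR, 6-FAM primer extension, HpaI digest and capillary electrophoresis. Human HepG2 liver cells carry transiently transfected cis-element reporter constructs; dosing lasts 24 h. Gain or loss of signal fitted against DMSO baseline.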

Experiment [20] can be described thus: ATG_DR4_LXR_CIS: Attagene CIS-FACTORIAL HepG2 Assay for human Liver X Receptor (LXR), DR4 submotif (AID 2282929). The note with it: HepG2 Attagene DR4 cis-reporter, mRNA transcription; actives raise or lower the signal. An outline of the steps: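 Transiently transfected HepG2 liver cells; cis-regulated reporters; 24 h dosing. RT-PCR plus CE read-out of reporter mRNA. DMSO baseline, bidirectional curve fitting.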

Retinoic acid receptor alpha (Homo sapiens), sequence (P10276 whole entry, looked up): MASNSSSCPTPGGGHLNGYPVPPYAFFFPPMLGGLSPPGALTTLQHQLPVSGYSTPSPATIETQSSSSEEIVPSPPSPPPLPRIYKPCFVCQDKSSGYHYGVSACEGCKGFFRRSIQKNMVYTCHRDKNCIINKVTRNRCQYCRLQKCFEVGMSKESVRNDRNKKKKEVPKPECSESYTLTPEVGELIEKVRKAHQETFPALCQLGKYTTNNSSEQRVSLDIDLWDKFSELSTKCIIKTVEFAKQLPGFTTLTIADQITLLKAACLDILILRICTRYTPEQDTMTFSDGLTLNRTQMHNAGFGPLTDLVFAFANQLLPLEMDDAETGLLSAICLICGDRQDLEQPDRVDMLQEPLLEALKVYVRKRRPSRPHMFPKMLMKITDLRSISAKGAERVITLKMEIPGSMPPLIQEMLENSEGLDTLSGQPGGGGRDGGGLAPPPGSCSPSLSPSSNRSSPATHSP
CCAAT/enhancer-binding protein beta (Homo sapiens), sequence (P17676 whole entry, looked up): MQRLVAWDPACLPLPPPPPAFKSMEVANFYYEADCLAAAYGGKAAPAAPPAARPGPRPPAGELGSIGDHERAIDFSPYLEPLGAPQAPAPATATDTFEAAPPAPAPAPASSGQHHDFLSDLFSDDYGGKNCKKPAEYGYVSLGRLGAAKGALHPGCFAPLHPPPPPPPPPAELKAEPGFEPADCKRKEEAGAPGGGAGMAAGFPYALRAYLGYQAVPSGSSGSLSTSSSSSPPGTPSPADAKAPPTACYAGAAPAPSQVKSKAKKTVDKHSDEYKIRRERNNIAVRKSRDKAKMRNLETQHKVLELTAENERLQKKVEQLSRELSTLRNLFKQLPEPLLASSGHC
Hepatocyte nuclear factor 3-beta (Homo sapiens), sequence (Q9Y261 whole entry, looked up): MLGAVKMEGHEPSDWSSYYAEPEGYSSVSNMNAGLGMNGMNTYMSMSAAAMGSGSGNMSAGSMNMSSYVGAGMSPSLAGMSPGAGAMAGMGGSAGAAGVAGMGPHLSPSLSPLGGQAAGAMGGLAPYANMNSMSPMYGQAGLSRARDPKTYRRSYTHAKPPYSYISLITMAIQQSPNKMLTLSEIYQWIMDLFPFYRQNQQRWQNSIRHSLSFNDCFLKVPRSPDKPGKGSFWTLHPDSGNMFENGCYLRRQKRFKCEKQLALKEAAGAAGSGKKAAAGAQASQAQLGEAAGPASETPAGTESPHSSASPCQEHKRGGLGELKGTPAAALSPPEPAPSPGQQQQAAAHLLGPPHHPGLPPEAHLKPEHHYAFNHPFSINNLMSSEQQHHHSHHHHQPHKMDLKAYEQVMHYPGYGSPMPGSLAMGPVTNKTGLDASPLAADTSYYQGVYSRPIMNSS
Aryl hydrocarbon receptor (Homo sapiens), sequence (P35869 whole entry, looked up): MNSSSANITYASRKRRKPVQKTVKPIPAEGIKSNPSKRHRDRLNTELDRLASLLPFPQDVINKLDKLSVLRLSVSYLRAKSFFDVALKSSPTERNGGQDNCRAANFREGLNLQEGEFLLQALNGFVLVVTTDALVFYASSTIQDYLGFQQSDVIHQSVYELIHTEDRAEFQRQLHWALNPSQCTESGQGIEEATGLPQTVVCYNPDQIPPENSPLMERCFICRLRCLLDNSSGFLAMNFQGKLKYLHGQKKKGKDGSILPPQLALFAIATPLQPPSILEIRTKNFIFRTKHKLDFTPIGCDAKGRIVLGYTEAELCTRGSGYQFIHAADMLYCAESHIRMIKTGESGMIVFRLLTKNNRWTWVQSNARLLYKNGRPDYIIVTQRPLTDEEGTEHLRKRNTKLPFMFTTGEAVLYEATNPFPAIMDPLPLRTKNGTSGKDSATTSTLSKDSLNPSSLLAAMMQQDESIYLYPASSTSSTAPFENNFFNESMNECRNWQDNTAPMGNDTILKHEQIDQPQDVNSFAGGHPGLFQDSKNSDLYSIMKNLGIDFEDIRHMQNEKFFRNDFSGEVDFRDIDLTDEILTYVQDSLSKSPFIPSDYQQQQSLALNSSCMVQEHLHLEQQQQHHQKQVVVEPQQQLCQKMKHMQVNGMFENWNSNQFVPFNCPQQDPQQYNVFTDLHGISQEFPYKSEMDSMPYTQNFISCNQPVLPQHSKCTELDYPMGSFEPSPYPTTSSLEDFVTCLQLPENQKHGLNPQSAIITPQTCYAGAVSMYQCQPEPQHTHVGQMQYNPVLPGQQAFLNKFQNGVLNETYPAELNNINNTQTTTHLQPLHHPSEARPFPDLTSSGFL
Transcription factor E2F1 (Homo sapiens), sequence (Q01094 whole entry, looked up): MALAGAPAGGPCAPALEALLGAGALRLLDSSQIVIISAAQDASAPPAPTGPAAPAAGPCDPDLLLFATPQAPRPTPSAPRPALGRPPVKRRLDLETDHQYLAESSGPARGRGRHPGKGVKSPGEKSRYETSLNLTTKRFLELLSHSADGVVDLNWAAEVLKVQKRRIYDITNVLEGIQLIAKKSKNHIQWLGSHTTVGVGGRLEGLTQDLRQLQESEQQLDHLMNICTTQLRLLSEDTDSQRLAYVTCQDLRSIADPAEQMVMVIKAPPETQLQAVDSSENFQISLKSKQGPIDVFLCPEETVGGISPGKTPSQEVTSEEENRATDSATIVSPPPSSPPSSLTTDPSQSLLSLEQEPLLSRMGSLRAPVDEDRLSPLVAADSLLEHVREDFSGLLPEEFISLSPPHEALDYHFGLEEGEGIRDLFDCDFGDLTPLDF

On to `CC(C)(C)c1n[nH]c(=S)n(N)c1=O`, for which the outcome in experiment [1], in experiment [2], in [3], in experiment [5], in experiment [6] and in [7] was inactive. The call in experiment [8], in [9], in experiment [10], in experiment [11], in [12] and in experiment [13] was inactive. The compound was called inactive in experiment [14] and in [15]. Moreover, in experiment [4], the AC50 was 23.9 µM (active).

`COC(=O)C1=C(C)NC(C)=C(C(=O)OCCN(C)Cc2ccccc2)C1c1cccc([N+](=O)[O-])c1` (stereo unspecified): the compound was called inactive in [1], in experiment [3], in experiment [5], in [16], in [10] and in experiment [11]. Besides, the call in experiment [12], in [13], in [17], in experiment [14] and in experiment [15] was inactive. Moreover, the AC50 in [2] was 15.5 µM (active); in [6], 26.5 µM (active); in [8] it was 25 µM (active); in experiment [18], 99.5 µM (active).

As for `Cc1cccc(Nc2ccccc2C(=O)O)c1C`, the call in [1], in experiment [2], in experiment [3], in experiment [5], in experiment [6] and in experiment [7] was inactive. In addition, the result in experiment [19], in [8], in experiment [9], in experiment [16], in experiment [10] and in [11] was inactive. For the same compound, the result in [13], in [17], in experiment [14], in experiment [15] and in [18] was inactive.

Turning to `CC(C)(CO)[N+](=O)[O-]`, the result in experiment [1], in [2], in experiment [3], in [4], in experiment [5] and in experiment [6] was inactive. Also, the outcome in [7], in [9], in experiment [16], in [10], in experiment [11] and in experiment [13] was inactive. Besides, the compound was classed as inactive in experiment [14], in [15] and in experiment [18].

With `COc1cc(C=O)ccc1OC(=O)C(C)C`, the compound was called inactive in experiment [1], in experiment [2], in [3], in experiment [20], in [6] and in [19]. The compound was classed as inactive in [16], in experiment [10], in experiment [11], in [17], in [14] and in [18].

Regarding `CCCCCCCCCCC(CO)CCCCCCCC` (stereo unspecified), the compound was called inactive in experiment [1], in experiment [2], in experiment [3], in [4], in experiment [5] and in experiment [6]. Moreover, the outcome in experiment [7], in experiment [8], in experiment [9], in experiment [16], in experiment [10] and in experiment [13] was inactive. Besides, the result in [14] and in [15] was inactive.

For `CCCCNC(=O)NS(=O)(=O)c1ccc(N)cc1`, the call in experiment [1], in [2], in experiment [3], in experiment [5], in experiment [6] and in experiment [7] was inactive. Besides, the result in [19], in [8], in experiment [9], in [16], in [10] and in experiment [11] was inactive. Moreover, the compound was called inactive in experiment [17], in [14], in experiment [15] and in experiment [18].

`CCCCC(CC)COC(=O)/C=C\C(=O)OCC(CC)CCCC` (stereo unspecified): the AC50 in [1] was 45 µM (active); in experiment [2], 56.9 µM (active); in experiment [20], 54.7 µM (active); in experiment [5], 52.7 µM (active); in experiment [19], 100 µM (active); in experiment [8], 100 µM (active). In addition, the call in experiment [4], in experiment [6], in experiment [7], in experiment [9], in experiment [16] and in experiment [10] was inactive. Besides, the compound was classed as inactive in [11], in experiment [13], in experiment [17], in experiment [14] and in experiment [15].
